aGal spleen mod: inhibitors or activators of human alpha-galactosidase in spleen homogenate; P06280; Potency, µM (series often up to 80 µM), without a hit: at the highest dose activity change, negative = inhibition, actives largely listed as inhibitors; AID 2107; 240,000 tested, 0.008% active; human spleen homogenate, 4MU-alpha-Gal fluorescence, 40 min;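 note: potency is the fitted concentration of half-maximal effect; 0% = enzyme with vehicle and -100% = no enzyme basal signal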
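Human spleen homogenate (1 ug) was the enzyme source, with 4-methylumbelliferyl-alpha-D-galactopyranoside (1 mM final) in pH 5.0 citrate buffer with 0.01% Tween-20. Compounds were titrated; after 40 min at 37C, NaOH/glycine stop, 4-MU fluorescence read; AC50 from Hill fits.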
N370S GC mod: inhibitors or activators of N370S glucocerebrosidase for Gaucher disease; 330,000 tested, 0.092% active; Potency, µM (titrated, usually from 59.4 µM), inactives show at the highest dose activity change, negative = inhibition, usual class: inhibitors; N370S GC spleen homogenate, 4MU-glucoside fluorescence; P04062;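 note: potency is the fitted concentration of half-maximal effect; 0% = full enzyme activity and -100% = no enzyme basal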
GLA inh pH 4.5: inhibitors of human alpha-galactosidase A at pH 4.5. P06280. purified enzyme, 4-MU-alpha-Gal fluorescence, pH 4.5. activity change, negative = inhibition, % at 105 µM. 230,000 tested, under 10 active. AID 1467;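 note: 0% = full activity with enzyme and -100% = basal without enzyme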
Target sequence (P06280 whole entry, looked up): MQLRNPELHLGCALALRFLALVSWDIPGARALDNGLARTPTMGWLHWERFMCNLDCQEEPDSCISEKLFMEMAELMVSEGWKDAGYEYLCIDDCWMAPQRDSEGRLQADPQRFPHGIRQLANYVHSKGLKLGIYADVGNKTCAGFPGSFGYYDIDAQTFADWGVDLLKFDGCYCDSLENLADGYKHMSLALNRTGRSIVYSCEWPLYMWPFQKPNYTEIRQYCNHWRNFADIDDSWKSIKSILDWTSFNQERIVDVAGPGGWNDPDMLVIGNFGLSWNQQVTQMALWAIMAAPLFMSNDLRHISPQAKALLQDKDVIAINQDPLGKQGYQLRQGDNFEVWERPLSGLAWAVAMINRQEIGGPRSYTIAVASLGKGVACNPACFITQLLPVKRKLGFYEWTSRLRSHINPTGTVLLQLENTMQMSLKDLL
aGlu spleen mod: inhibits or activates alpha-glucosidase in human spleen homogenate. P10253. human spleen homogenate, 4-MU-alpha-glucoside fluorescence. Potency, µM (titrated, usually from 79.9 µM), for inactives: at the highest dose activity change, negative = inhibition, hits mostly inhibitors. 240,000 tested, 0.006% active;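 note: potency is the fitted concentration of half-maximal effect; 0% = enzyme with vehicle and -100% = no enzyme basal signal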
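Human spleen homogenate (1 ug) with 4-methylumbelliferyl-alpha-D-glucopyranoside (1 mM final) in 50 mM citrate/phosphate pH 5.0, 0.01% Tween-20; 40 min at 37 C. Stopped at pH 10; 4-MU fluorescence Ex 365/Em 440 nm; AC50 by Hill fit.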
GAA inhib: blocks human lysosomal alpha-glucosidase; P10253; purified human GAA, 4-MU-alpha-glucoside fluorescence; Potency, µM (series often up to 76.9 µM), for the others: at the top dose activity change, negative = inhibition, hits mostly inhibitors; 200,000 tested, 0.005% active;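 note: potency is the fitted concentration of half-maximal effect; plate controls were uninhibited enzyme wells for no effect and no-enzyme background for full effect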
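Fluorogenic assay: 4 nM human alpha-glucosidase with 400 uM 4-methylumbelliferyl-alpha-D-pyranoside in 50 mM citrate/phosphate, 0.005% Tween-20, pH 5.0, 20 min at room temperature. Compounds tested up to 77 uM; AC50 from Hill fits.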
GAA glycogen mod: inhibitors or activators of human alpha-glucosidase glycogen cleavage. 300,000 tested, 0.38% active. AID 2100. Potency, µM (titrated, usually from 76.4 µM), for inactives: top-dose activity change, negative = inhibition, most hits filed as inhibitors. recombinant GAA, glycogen substrate, Amplex Red glucose oxidase fluorescence. P10253;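 note: potency is the fitted concentration of half-maximal effect; 0% = full enzyme reaction and -100% = no-enzyme basal signal; the screen sought inhibitors and activators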
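Recombinant enzyme (4 nM final) with compounds titrated up to 77 uM and bovine liver glycogen (30 ug) in citrate pH 5.0, 0.01% Tween-20, 37 C 40 min. Released glucose detected by Amplex Red/glucose oxidase (Ex 573/Em 610); AC50 from Hill fits.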
Numbers without * were called inactive; ? = inconclusive; · = no result given; ! = repeats disagree; [ ] = remark or other dose. Only some compounds are listed: those with a hit (about 0.41% of all), similar ones and a draw of the others. Calls come from the whole dose curve; as a rule, active = well fitted curve in the direction sought with a large enough effect; inconclusive = small, poorly fitted or top-dose-only effect, or another doubt; inactive = no such curve, though single readings can be large; an effect the other way counts as inactive or inconclusive.

SMILES	aGal spleen mod	N370S GC mod	GLA inh pH 4.5	aGlu spleen mod	GAA inhib	GAA glycogen mod
CCOc1c(Br)cc(CNc2ccc(N3CCN(C(C)=O)CC3)cc2)cc1OC	1%	-29%	-9	-1%	·	32µM*
CC(C)c1ccc(CNc2ccc(N3CCOCC3)cc2)cc1	-13%	-11%	-20	-15%	-6%	28µM*
Cc1nc2cc(C(=O)O)ccc2n1-c1ccc(C(C)C)cc1	·	·	·	·	·	-10%[76.3 µM]
CN1C(=O)/C(=C/c2ccc(O)c([N+](=O)[O-])c2)NC1=S	-6%	-9%	-2	-5%	-2%	4%
C=CCNC(=S)NN=C1CCCCCCC1	4%	0%	-2	-7%	10%	35µM*
O=C1C2=C(Nc3ccccc3SC2c2ccccc2C(F)(F)F)c2ccccc21 (stereo not drawn)	·	·	·	·	·	-6%[76.3 µM]
COC(=O)Nc1c(-c2ccccc2)nc2ccc(Cl)cn12	·	-6%	·	·	·	6%[76.3 µM]
COC(=O)CCCCCNc1ccc(C(=O)OC)cc1N	7%	-1%	-6	3%	?	22µM*
COc1cccc(CNn2c(-c3cccc(C)c3)nc3ccccc3c2=O)c1O	-9%	8%	-1	-8%	-1%	31µM*
Cc1ccn2c(NCc3ccc4c(c3)OCO4)c(-c3ccc(O)cc3)nc2c1	2%	13µM*	0	-4%	0%	-8%
Cc1c(N=Cc2ccc[nH]2)c(=O)n(-c2ccccc2)n1C	2%	3%	0	2%	1%	22µM*
COC1=C/C(=C/c2c(N)n3c(nc2=O)sc2cc(S(C)(=O)=O)ccc23)C=CC1=O	-6%	-15%	-14	-2%	·	2%
CCCCCCNC(=O)Nc1ccc(S(=O)(=O)Nc2ccc(CCNC[C@H](O)COc3ccc(O)cc3)cc2)cc1	0%	7.9µM*	-13	-13%	·	·
COc1ccc(-c2cn3c(n2)sc2cc(C(=O)Nc4cccc(SC)c4)ccc23)cc1	·	·	·	·	·	9%[76.3 µM]
Cc1ccc(-c2nc3ncccn3c2Nc2ccc3c(c2)OCO3)o1	-5%	9%	8	3%	-2%	10µM*
Cc1ccc(S(=O)(=O)Nc2cc(C)c(O)c(S(=O)(=O)c3ccc(C)cc3)c2)cc1	4%	17%	-5	-3%	-10%	11µM*
O=c1oc(-c2ccc(C(F)(F)F)cc2)nn1Cc1cc(Cl)ccc1O	-14%	-8%	·	2%	·	·
Cc1ccc(/C=N\Nc2nc3ccc(Cl)cc3[nH]2)o1	1%	-4%	2	3%	9%	6.3µM*
Cc1ccc(CNC(=O)c2sc3nc(-c4ccc(F)cc4)ccc3c2N)cc1	·	·	·	·	·	-19%[76.3 µM]
COc1ccc(NC(=O)Nc2cccc(-c3cn4cccnc4n3)c2)cc1	·	·	·	·	·	-14%[76.3 µM]
CCc1ccc(NC(=O)CN(c2ccc(OC)cc2)S(=O)(=O)c2c(C)[nH]c(=O)[nH]c2=O)cc1	·	3.2µM*	·	·	·	-6%[76.3 µM]
c1csc(CNc2nc(-c3cccs3)nc3ccccc23)c1	-17%	18µM*	-3	-9%	?	-22%
O=C(O)c1ccccc1C(=O)NNc1ccc(Cl)cc1Cl	-6%	1%	1	2%	4%	16µM*
OCCCNC(=S)Nc1ccc(Nc2ccccc2)cc1	-3%	-15%	3	1%	-8%	14µM*
CCCCN(CC)S(=O)(=O)c1ccc(C(=O)N(CCCN(C)C)c2nc3cc(C)cc(C)c3s2)cc1	-2%	?	-5	5%	-5%	16%
SMILES	aGal spleen mod	N370S GC mod	GLA inh pH 4.5	aGlu spleen mod	GAA inhib	GAA glycogen mod
COc1ccc(-n2cc(C(=O)Nc3ccccc3C#N)c3ccccc3c2=O)cc1	·	·	·	·	·	10%[76.3 µM]
CCCCc1cc(=O)oc2cc(OCC(=O)NCCN3CCOCC3)c(Cl)cc12	·	-4%	·	·	·	2%[76.3 µM]
Oc1ccc(-c2nc3ccccn3c2NCc2ccc3c(c2)OCO3)cc1	8%	?	10	-23%	9%	35µM*
c1ccc(-c2nc(NC3CCCC3)c3ccccc3n2)cc1	·	16µM*	·	·	·	·
COc1ccc(Nc2nc(-c3ccccc3F)nc3ccccc23)cc1OC	·	2.5µM*	·	·	·	-1%
CCOC(=O)c1c(C)[nH]c2c1cc(O)c1ccccc12	3%	-7%	-22	-1%	0%	16µM*
Cc1cc(C)cc(Nc2nc3c(S(=O)(=O)c4cccc(Cl)c4)nnn3c3ccsc23)c1	·	·	·	·	·	40µM*
COc1ccc(Nc2nc3c([nH]2)c(=O)[nH]c(=O)n3C)cc1	3%	2%	7	-4%	-2%	10µM*
CN(C)c1ccc(N=Cc2ccco2)cc1	8%	14%	6	9%	3%	?
CSc1ccc(CCNC(=O)c2cc3c(-c4ccccc4F)nn(C)c3s2)cc1	·	·	·	·	·	7%[76.3 µM]
O=C(O)/C=C/C(=O)Nc1ccc(O)cc1	-6%	?	-1	2%	-1%	32µM*
COc1ccc(OC)c(N/C(C)=C/C(=O)c2ccncc2)c1	·	-1%	·	·	·	-11%[76.3 µM]
COc1ccccc1-c1cc(NCc2cnc(C)cn2)ncn1	-5%	0%	·	-2%	·	·
O=C(COc1ccccc1F)Nc1ccc2nc(SCC(=O)N3CCc4ccccc43)sc2c1	·	·	·	·	·	-1%[76.3 µM]
CCc1cccc(NC(=O)c2cn3c4c(ccc(Cl)c4c2=O)OC(C)C3)c1 (stereo not drawn)	·	·	·	·	·	18%[76.3 µM]
O=S(=O)(N/N=C\c1ccc(-c2ccccc2Cl)o1)c1ccccc1	5%	3%	0	4%	6%	25µM*
COc1ccc(C(=O)C2CCCN(Cc3nc4ccccc4nc3C)C2)cc1OC (stereo not drawn)	-8%	-10%	0	1%	·	12%
O=C(CSc1oc(-c2ccco2)nc1S(=O)(=O)c1ccc(Cl)cc1)Nc1ccc(F)cc1	·	·	·	·	·	-1%[76.3 µM]
O=C(C1=C[C@@H](c2ccc(C(F)(F)F)cc2)C[C@@H](OCc2ccc(CO)cc2)O1)N1CCN(Cc2ccccc2)CC1	2%	13µM*	-5	1%	·	2%
CN(Cc1cccs1)c1nc(-c2cccnc2)nc2ccccc12	4%	24%	1	8%	-7%	-6%
CCOc1ccc(-n2c(=O)c3sc4ccccc4c3n(Cc3cccc(C)c3)c2=O)cc1	·	·	·	·	·	-13%[76.3 µM]

Screening data from PubChem BioAssay.
